Assay results: PubChem BioAssay AID602449 (Sanford-Burnham Center for Chemical Genomics, 2012)
Where “and” joins values, the source holds several entries; their conditions need not be identical. Identical values can stand only once. In all, about 360,000 compounds went through this assay and about 5,000 (1.4%) were called active. The sample holds actives, similar compounds and a random draw of the others, so the mix is not that of the screen.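 How the source made its calls: active means inhibition of 50% or more, scaled per plate between neutral and stimulator controls; inactive means the rest.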 Some structures have more than one record in an assay (separate samples or runs), and their calls can disagree.

Assay: mitochondrial permeability transition pore inhibitors, primary screen, biochemical, isolated mouse mitochondria, absorbance (AID 602449);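 further: 0% = DMSO wells given calcium and 100% = 1 mM EGTA wells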
Settings: Ca2+ swelling absorbance, 30 min, at 10 µM, stronger effect = higher value

SMILES	inhibition
OCCc1ccc(NCCc2ccco2)cc1	-0.1% (inactive)
O=c1c(-c2ccc3c(c2)OCCO3)c(C(F)(F)F)oc2cc(O)cc(O)c12	89.4% (active)
CCNS(=O)(=O)c1ccc(NC(=O)Nc2cccc(C(F)(F)F)c2)cc1	93.6% (active)
Cc1cccc(NS(=O)(=O)c2cccc(C(=O)NNC(=O)c3ccccc3O)c2)c1	6.9% (inactive)
COc1ccc(S(=O)(=O)N2CCN(CC(=O)NCC3(N4CCOCC4)CCCCC3)CC2)cc1	0.2% (inactive)
COC(=O)c1ccc(CNC(=O)C2CCC(=O)N(Cc3cccc(F)c3)C2)cc1 (stereo unspecified)	-0.2% (inactive)
O=C(CN1CCN(c2ccccc2O)CC1)NC(=O)NCc1ccccc1	1.2% (inactive)
Cn1c2c(c(=O)n(C)c1=O)C(c1cccc(F)c1)C(C#N)=C(N)O2 (stereo unspecified)	1.8% (inactive)
Cc1ccc2cc(CN(c3ccc(C)c(C)c3)S(C)(=O)=O)c(=O)[nH]c2c1	-0.6% (inactive)
O=[N+]([O-])c1c(NCCO)cc(Sc2nc3ccccc3s2)c2nonc12	4.8% (inactive)
Cc1nc(Nc2ccccc2C)c2cnn(C)c2n1	-0.2% (inactive)
O=S(=O)([N-]c1nc2ccccc2nc1-[n+]1ccc(Cc2ccccc2)cc1)c1ccc(Br)s1	5% (inactive)
OC(c1ccccc1)c1nccn1Cc1ccccc1 (stereo unspecified)	-1.7% (inactive)
Cc1ccc(-c2nc3c(Cl)cc(C(F)(F)F)cn3c2Cc2cccc(Cl)c2)cc1	4.1% (inactive)
COc1ccc(C)cc1Nc1n[n+](-c2ccccc2)c(-c2cccc(Cl)c2Cl)s1	1.4% (inactive)
Cc1c(Cl)c([N+](=O)[O-])nn1CC(=O)NCC1CCCO1 (stereo unspecified)	-1.6% (inactive)
CCOC(=O)C1(Cc2ccc(O)cc2)NC(c2ccccc2F)C2C(=O)N(C)C(=O)C21 (stereo unspecified)	-1.2% (inactive)
O=C(NNC(=O)c1cccc(S(=O)(=O)Nc2ccc(Cl)cc2)c1)c1ccc(=O)[nH]c1	-1.3% (inactive)
CC1=C(C(=O)N2CCOCC2)CC(CC(=O)NCCN2CCOCC2)C(=O)N1CCC1=CCCCC1 (stereo unspecified)	5.2% (inactive)
CC1Sc2ccc(C(=O)NCc3ccccc3Cl)cc2NC1=O (stereo unspecified)	-1% (inactive)
O=[N+]([O-])c1ccc(NS(=O)(=O)c2ccccc2)c(Cl)c1	86.7% (active)
CSCC[C@H](NC(=O)N1CCn2c1nc1ccccc12)C(=O)NCc1ccc2c(c1)OCO2	-2.6% (inactive)
N#Cc1c(-c2ccccc2)nc(SCc2cccc(C(F)(F)F)c2)[nH]c1=O	49.1% (inactive)
CCc1nccn1S(=O)(=O)c1cccc([N+](=O)[O-])c1	0.1% (inactive)

SMILES	inhibition
O=C(Nc1ccccc1)Nc1nc2ccccc2s1	96.5% (active)
NNc1nc2c(Cl)cccc2s1	-0.9% (inactive)
CC(=O)Oc1ccc(OC(C)=O)c2c1C1C=CC2CC1	-0.2% (inactive)
O=C(Cn1nc(Cc2cccnc2)c2ccccc2c1=O)NCC1COc2ccccc2O1 (stereo unspecified)	-1.9% (inactive)
C#CCCCc1nc2ccccc2c(=O)n1N	5.8% (inactive)
CCOc1ccc(NC(=O)c2ccc(NC(=O)COC(=O)c3ccc(NC(=O)CC#N)cc3)cc2)cc1	0.5% (inactive)
CN(C)c1nc2n(c(=O)n1)CCO2	-0.8% (inactive)
Cc1ccc(-c2cc(C(=O)NCc3cn(C)nc3C)c3cc(Br)ccc3n2)cc1	1.7% (inactive)
Cc1ccoc1C(=O)Nc1cccc(Oc2ccccc2)c1	-0.1% (inactive)
O=C(COc1ccc(Cl)cc1)NCCS(=O)(=O)N1CCN(c2ccc(F)cc2)CC1	1.5% (inactive)
S=C(NCCCc1ccccc1)Nc1ccc(Br)cc1	85.9% (active)
CC(C)(C)c1cc(NC(=O)NN2CCOCC2)nn1-c1c(Cl)cc(Cl)cc1Cl	-1.3% (inactive)
CC(=O)N/N=C(\C)c1ccc(Br)cc1Br	-4.6% (inactive)
CCCc1cc(=O)n2[nH]c(C)c(-c3ccc(Cl)cc3)c2n1	1.2% (inactive)
CNC(=O)c1ccsc1NC(=O)c1ccc(S(=O)(=O)N2CCc3ccccc32)cc1	0.6% (inactive)
O=C(Nc1nnc(COc2ccccc2)s1)Nc1ccccc1F	6.4% (inactive)
COCCNC(=O)CSc1nc2sccc2c(=O)n1-c1ccccc1	0% (inactive)
CCN(Cc1ccncc1)C(=O)CCc1ccccc1	4% (inactive)
CSc1ncccc1C(=O)Nc1nc2ccc(F)cc2s1	5.6% (inactive)
COc1ccc(-c2nc3cnccn3c2NC2CCCCC2)cc1-c1cccc(Cl)c1	2% (inactive) and -0.2% (inactive)
CC1=C/C(=N\OS(=O)(=O)c2ccccc2)C=CC1=O	103% (active)
COc1ccc(NC(=O)C(c2ccncc2)n2c(=O)c(-c3cc4ccccc4[nH]3)nc3ccccc32)cc1 (stereo unspecified)	4.2% (inactive)
CCc1nc2c(OCc3ccccc3)cccn2c1N(C)C(=O)c1ccco1	0% (inactive)
Cc1nn(Cc2ccccc2)c2c1C(c1ccccc1)C(C#N)=C(N)O2 (stereo unspecified)	81.3% (active)

SMILES	inhibition
O=C(CN1CCN(C(=S)NC2CCCC2)CC1)Nc1ccc(Oc2ccccc2)cc1	5.8% (inactive)
O=C(CN(Cc1ccccc1)C(=O)c1ccc2c(c1)OCCO2)NCc1ccc2c(c1)OCO2	-5.6% (inactive)
CCN(CC)S(=O)(=O)c1ccc(N2CCCC2)c(NS(=O)(=O)c2cccs2)c1	-2.4% (inactive)
COc1ccc(-c2nc3cc(C)ccn3c2NC2CCCCC2)cc1SC1CCCCC1	14.7% (inactive) and 55.4% (active)
Cc1ccc(CN(CC(=O)NCC2CCCO2)S(=O)(=O)c2ccc(C)cc2)cc1 (stereo unspecified)	0.1% (inactive)
CSCCC(NC(=O)COc1ccccc1)C(=O)OCC(=O)c1cc2ccccc2o1 (stereo unspecified)	0% (inactive)
Cc1nc2ccccc2cc1OCc1ccc(F)cc1	97.1% (active)
COC(=O)c1ccccc1Sc1c(/C=N/OCc2ccc(Cl)cc2)c(C(F)(F)F)nn1C	2.3% (inactive)
COC(=O)c1sccc1NC(=O)CSc1ccccc1NS(=O)(=O)c1cc(Cl)ccc1Cl	86.3% (active)
Cc1cc(Br)ccc1NC(=O)c1cnc(N2CCN(c3ccccn3)CC2)c2ccccc12	0.4% (inactive)
Clc1ccc(-c2cc(-c3ccccn3)on2)c(Cl)c1	2.1% (inactive)
Cc1ccc(OC(=O)c2c(C)nn(-c3ccccc3)c2C)cc1	-0.9% (inactive)
COC(=O)c1scc(C)c1NC(=O)CSc1ccc(Cl)cc1	3.3% (inactive)
Nn1cnnc1N/N=C/c1cc([N+](=O)[O-])c(Cl)cc1Cl	0.6% (inactive)
COc1ccc(N2CCN(C(=O)CCc3nc(-c4ccc(C)cc4)no3)CC2)cc1	-0.2% (inactive)
COc1ccc(C(=O)NC2(C(F)(F)F)NC(=O)N(CCCc3ccccc3)C2=O)c(OC)c1OC (stereo unspecified)	11.9% (inactive)
Cc1cccc(-c2nc3ccc(C(=O)NCCN4CCN(C)CC4)cc3nc2-c2cccc(C)c2)c1	55.9% (active)
Cc1cccc(C(=O)OC(C)CN2CCN(C)CC2)c1 (stereo unspecified)	-1.6% (inactive)
Cc1c(Cl)cccc1NC(=O)[C@@]1(CC(=O)O)CC(/C=C/c2ccccc2)=NO1	-0.3% (inactive)
CCC(C(=O)OC)n1cnc2scc(-c3ccc(C)cc3)c2c1=O (stereo unspecified)	0.8% (inactive)
Cc1ccc(C)c(NC(=S)NCC(c2cccnc2)N2CCOCC2)c1 (stereo unspecified)	-1.7% (inactive)
COc1cc(C2C(N3C(=O)c4ccccc4C3=O)C(=O)N2c2ccc(C)c(C)c2)cc(OC)c1OC (stereo unspecified)	3% (inactive)
COc1cc(OC)cc(C(=O)NCC(=O)OCc2csc(-c3ccccc3)n2)c1	-4.3% (inactive)
Cc1nc(CNS(=O)(=O)c2cc([N+](=O)[O-])ccc2C)cs1	0.4% (inactive)

SMILES	inhibition
O=C(NNC(=S)NC1CCCCC1)c1ccccc1Cl	0.2% (inactive)
O=C(CCC(=O)N1CCN(S(=O)(=O)c2ccc(Cl)cc2)CC1)NCc1cccc(C(F)(F)F)c1	-2.6% (inactive)
COc1ccc(C(=O)NCc2nnc(SCC(=O)Nc3cccc(OC)c3)o2)cc1	-0.9% (inactive)
COC(=O)c1c(C)[nH]c(C(=O)/C=C/c2ccc(Cl)cc2)c1C	102% (active)
O=C(Cc1cccc2ccccc12)NNC(=O)Nc1ccc(Cl)cc1	72.6% (active)
COc1ccc(NC(=O)NCCN2CCN(c3ccc(C)cc3)CC2)c(Cl)c1	0.3% (inactive)
COc1ccc(/C=C/C(=O)c2c(O)cc(OC)cc2OC)cc1	1.2% (inactive)
COc1ccc(NC(=O)CN(C)C(=O)c2cccc(S(=O)(=O)N3CCN(c4ccccc4)CC3)c2)cc1	1.3% (inactive)
Cc1cc(C)c(NC(=O)C[N+](C)(C)CC(O)COc2cccc3ccccc23)c(C)c1 (stereo unspecified)	80.5% (active)
O=C(NNC(=O)c1csc(-c2cccnc2)n1)Nc1ccc(Cl)cc1	56.5% (active)
COc1cc(CCC(=O)Nc2ccncc2Cl)cc(OC)c1OC	0.5% (inactive)
O=C(C1CCC1)N1CCc2cc(S(=O)(=O)NCc3cccnc3)ccc21	-1.1% (inactive)
CNS(=O)(=O)c1ccc(C(=O)NCC(=O)NCCc2ccc3c(c2)OCCO3)cc1	-1.7% (inactive)
CCN1CCC(O)(/C=C/c2ccc(C)cc2)C(C(=O)/C=C/c2ccc(C)cc2)C1 (stereo unspecified)	58.4% (active)
O=[N+]([O-])c1ccc(Sc2n[nH]c(-c3ccco3)n2)nc1	-1.5% (inactive)
Cc1cc(C)c(NC(=O)CS(=O)CC(=O)Nc2cccnc2)c(C)c1 (stereo unspecified)	-1.4% (inactive)
Cc1cc(Cl)ccc1-c1nc(NCCN(C)C)nc2ccsc12	1.8% (inactive)
O=C(c1ccc(Br)o1)N(c1ccccn1)C1CCCCC1	8.3% (inactive)
COc1ccc(S(=O)(=O)Nc2cccnc2)c(Cl)c1Cl	0.5% (inactive)
Cc1csc(NC(=S)Nc2cccc(Cl)c2)n1	64.4% (active)
CC1CCN(C2=NC(=O)/C(=C/c3cn[nH]c3-c3ccccc3)S2)CC1	0.6% (inactive)
O=C(Nc1ccc(Cl)cc1)Nc1nnc(/C=C/c2ccccc2)s1	89.9% (active)
Cc1onc(-c2ccccc2)c1C(=O)N1CCN(S(=O)(=O)c2ccccc2C(F)(F)F)CC1	0.5% (inactive)
O=C(CCn1nnc2ccccc2c1=O)N[C@@H](Cc1c[nH]c2ccccc12)C(=O)O	1.4% (inactive)
